The source made the active and inactive calls. Entries that show only a call come without a potency. The call rests on the fitted dose curve; in most records, active means well fitted activation curve with a large enough effect; inconclusive means small, poorly fitted or top-dose-only effect; inactive means no such curve, though single readings can be large or run the other way.

For this experiment, the target named is Parathyroid hormone/parathyroid hormone-related peptide receptor (Homo sapiens) (UniProt Q03431). Put plainly: qHTS for PTHR1 Agonists: Optimization Screen against the NCGC LOPAC library (AID 1347079). The following applies: HEK293 GP2 PTHR1 GloSensor cAMP luminescence, 1 h; series mostly up to 57.1 µM. The method in brief: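 Signal increase flags agonism. GP2 cells, derived from HEK-293, express human PTHR1 and a GloSensor cAMP construct.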
Sequence of Parathyroid hormone/parathyroid hormone-related peptide receptor (Homo sapiens) (Q03431 whole entry, looked up): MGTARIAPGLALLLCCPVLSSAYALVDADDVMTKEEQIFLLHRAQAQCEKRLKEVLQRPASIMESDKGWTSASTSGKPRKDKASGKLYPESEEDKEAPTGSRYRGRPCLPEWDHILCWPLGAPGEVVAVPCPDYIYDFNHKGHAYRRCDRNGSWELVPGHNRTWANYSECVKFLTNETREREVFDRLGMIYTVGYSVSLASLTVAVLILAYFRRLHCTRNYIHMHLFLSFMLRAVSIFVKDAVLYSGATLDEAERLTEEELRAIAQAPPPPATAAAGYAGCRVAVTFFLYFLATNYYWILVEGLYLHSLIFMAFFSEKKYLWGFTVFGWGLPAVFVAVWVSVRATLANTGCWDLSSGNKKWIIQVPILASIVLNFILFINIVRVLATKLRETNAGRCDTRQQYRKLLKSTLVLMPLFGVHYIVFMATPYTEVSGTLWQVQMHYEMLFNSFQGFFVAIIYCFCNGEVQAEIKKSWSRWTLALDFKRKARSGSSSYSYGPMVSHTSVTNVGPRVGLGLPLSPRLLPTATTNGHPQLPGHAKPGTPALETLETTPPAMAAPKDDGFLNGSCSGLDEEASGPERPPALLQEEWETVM
Turning to `C[C@@H]1[C@@H]2Cc3ccc(O)cc3[C@@]1(C)CCN2CC1CC1`, the Potency result was “inactive”.
Turning to `COc1cc(CC(C)N)c(OC)cc1I` (centres undefined), the Potency entry was “inactive”.
As to `CCCCCCC(C)(C)c1ccc([C@@H]2C[C@H](O)CC[C@H]2CCCO)c(O)c1`, the Potency result was “inactive”.
With `NC(N)=NOCC[C@H](N)C(=O)O`, the Potency result was “inactive”.
Regarding `N[C@@H](CCl)C(=O)O`, the Potency result was “inactive”.
For `C[C@@H]1O[C@H](C[N+](C)(C)C)CS1` the value was “inactive”.
For `C=CCN1CC[C@]23c4c5ccc(O)c4O[C@@H]2/C(=N/N=C2\CC[C@@]4(O)C6Cc7ccc(O)c8c7[C@@]4(CCN6CC=C)[C@@H]2O8)CC[C@@]3(O)C1C5` the value was “inactive”; for `COc1ccc2c(c1)[C@@]13CCCC[C@H]1[C@@H](C2)NCC3`, “inactive”; for `CCCn1c(C)c(C(=O)c2ccc3ccccc3c2)c2ccccc21`, “inactive”.
For `N[C@@H](Cn1ccc(=O)[nH]c1=O)C(=O)O`, the Potency entry is “inactive”.
For `CCN(CCCl)Cc1ccccc1Br`, the Potency entry was “inactive”.
For `O=c1c2ccccc2[se]n1-c1ccccc1` the value was “inactive”; for `O=C(O)c1cc[c]([Hg][Cl])cc1`, “inactive”.
For `CCCN(CCC)CCc1c[nH]c2ccc(C(N)=O)cc12` the value was “inactive”.

(Values after PubChem BioAssay (NCATS).)
